# Assay results published in ChEMBL document CHEMBL1961873, “Compounds: GSK PKIS; Assays: Nanosyn kinase panel” (2012).
# Assays:
# [1] = biological target: T1, Inhibitor of nuclear factor kappa-B kinase subunit epsilon (Homo sapiens) (UniProt Q14164); settings: at 1 µM;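 also: reported values are averaged percent inhibition figures against human IKKε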
# T1 sequence (whole entry): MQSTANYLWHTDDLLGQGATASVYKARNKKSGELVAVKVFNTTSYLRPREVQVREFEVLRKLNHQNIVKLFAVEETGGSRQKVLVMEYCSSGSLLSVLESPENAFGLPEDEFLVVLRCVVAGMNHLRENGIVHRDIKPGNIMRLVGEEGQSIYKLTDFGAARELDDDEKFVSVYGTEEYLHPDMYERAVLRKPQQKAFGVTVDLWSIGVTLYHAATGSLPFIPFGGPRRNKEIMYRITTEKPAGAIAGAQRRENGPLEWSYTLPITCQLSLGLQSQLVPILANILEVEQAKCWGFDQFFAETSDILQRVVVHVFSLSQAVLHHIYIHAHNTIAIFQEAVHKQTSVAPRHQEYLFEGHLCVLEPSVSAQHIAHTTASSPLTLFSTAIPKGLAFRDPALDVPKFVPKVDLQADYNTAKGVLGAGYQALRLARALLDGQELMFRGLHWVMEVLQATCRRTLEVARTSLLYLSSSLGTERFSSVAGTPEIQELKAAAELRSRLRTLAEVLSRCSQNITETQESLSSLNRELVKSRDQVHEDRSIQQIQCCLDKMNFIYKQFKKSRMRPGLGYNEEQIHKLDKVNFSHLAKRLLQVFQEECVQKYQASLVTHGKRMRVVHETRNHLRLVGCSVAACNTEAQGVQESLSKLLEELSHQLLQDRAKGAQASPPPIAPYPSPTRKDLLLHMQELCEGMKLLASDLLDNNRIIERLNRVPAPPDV
# [2] = biological target: T2, Serine/threonine-protein kinase Nek1 (Homo sapiens) (UniProt Q96PY6); settings: at 0.1 µM
# T2 sequence (whole entry): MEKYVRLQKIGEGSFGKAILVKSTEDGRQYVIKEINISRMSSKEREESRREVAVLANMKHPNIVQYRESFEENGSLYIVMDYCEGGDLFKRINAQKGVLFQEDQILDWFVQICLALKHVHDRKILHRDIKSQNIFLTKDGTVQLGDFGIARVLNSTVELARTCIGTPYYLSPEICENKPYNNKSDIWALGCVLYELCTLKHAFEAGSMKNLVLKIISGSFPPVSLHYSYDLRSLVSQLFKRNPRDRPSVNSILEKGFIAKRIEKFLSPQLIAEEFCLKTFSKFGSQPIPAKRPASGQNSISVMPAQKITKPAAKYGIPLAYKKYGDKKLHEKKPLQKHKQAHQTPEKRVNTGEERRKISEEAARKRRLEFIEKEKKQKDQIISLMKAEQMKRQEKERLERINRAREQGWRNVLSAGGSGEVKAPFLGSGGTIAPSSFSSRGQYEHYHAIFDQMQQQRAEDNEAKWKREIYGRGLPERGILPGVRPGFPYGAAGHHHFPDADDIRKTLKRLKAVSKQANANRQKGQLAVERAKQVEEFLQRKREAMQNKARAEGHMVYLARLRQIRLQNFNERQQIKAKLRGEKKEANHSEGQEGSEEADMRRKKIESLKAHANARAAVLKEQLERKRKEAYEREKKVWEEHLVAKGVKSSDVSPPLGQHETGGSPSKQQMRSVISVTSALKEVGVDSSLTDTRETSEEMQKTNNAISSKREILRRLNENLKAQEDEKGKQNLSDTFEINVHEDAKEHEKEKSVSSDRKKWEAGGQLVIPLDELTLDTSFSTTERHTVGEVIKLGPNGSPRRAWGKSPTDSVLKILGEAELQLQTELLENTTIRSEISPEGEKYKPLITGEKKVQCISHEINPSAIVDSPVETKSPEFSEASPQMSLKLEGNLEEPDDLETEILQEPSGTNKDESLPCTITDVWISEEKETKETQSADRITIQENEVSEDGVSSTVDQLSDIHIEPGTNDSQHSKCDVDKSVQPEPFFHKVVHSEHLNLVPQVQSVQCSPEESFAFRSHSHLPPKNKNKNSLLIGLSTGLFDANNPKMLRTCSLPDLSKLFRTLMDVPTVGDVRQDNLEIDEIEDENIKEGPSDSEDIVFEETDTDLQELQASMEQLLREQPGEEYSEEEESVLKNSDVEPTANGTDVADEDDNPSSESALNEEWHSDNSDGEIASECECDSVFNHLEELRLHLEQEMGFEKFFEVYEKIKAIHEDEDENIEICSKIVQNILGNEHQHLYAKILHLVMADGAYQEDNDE
# [3] = biological target: T2, Serine/threonine-protein kinase Nek1 (Homo sapiens); settings: at 1 µM
# [4] = biological target: T3, Serine/threonine-protein kinase Nek2 (Homo sapiens) (UniProt P51955); settings: at 0.1 µM
# T3 sequence (whole entry): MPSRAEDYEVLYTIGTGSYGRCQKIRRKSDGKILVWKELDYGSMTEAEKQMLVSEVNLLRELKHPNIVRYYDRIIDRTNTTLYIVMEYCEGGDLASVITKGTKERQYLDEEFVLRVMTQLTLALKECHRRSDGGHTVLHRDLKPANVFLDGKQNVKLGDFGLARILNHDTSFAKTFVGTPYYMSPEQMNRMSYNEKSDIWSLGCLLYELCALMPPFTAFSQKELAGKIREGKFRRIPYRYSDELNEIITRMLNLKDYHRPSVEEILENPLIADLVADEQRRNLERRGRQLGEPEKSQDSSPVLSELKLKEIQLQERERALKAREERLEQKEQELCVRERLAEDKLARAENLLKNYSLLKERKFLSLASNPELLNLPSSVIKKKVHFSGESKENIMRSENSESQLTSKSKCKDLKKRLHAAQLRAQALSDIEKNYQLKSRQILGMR
# [5] = biological target: T3, Serine/threonine-protein kinase Nek2 (Homo sapiens); settings: at 1 µM
# [6] = biological target: Serine/threonine-protein kinase Nek6 (Homo sapiens) (UniProt Q9HC98); settings: at 0.1 µM
# [7] = biological target: Serine/threonine-protein kinase Nek6 (Homo sapiens) (UniProt Q9HC98); settings: at 1 µM
# [8] = biological target: Serine/threonine-protein kinase Nek7 (Homo sapiens) (UniProt Q8TDX7); settings: at 0.1 µM
# [9] = biological target: Serine/threonine-protein kinase Nek7 (Homo sapiens) (UniProt Q8TDX7); settings: at 1 µM
# [10] = biological target: T4, Serine/threonine-protein kinase Nek9 (Homo sapiens) (UniProt Q8TD19); settings: at 0.1 µM;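 also: reported value is the mean percent inhibition of NEK9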
# T4 sequence (whole entry): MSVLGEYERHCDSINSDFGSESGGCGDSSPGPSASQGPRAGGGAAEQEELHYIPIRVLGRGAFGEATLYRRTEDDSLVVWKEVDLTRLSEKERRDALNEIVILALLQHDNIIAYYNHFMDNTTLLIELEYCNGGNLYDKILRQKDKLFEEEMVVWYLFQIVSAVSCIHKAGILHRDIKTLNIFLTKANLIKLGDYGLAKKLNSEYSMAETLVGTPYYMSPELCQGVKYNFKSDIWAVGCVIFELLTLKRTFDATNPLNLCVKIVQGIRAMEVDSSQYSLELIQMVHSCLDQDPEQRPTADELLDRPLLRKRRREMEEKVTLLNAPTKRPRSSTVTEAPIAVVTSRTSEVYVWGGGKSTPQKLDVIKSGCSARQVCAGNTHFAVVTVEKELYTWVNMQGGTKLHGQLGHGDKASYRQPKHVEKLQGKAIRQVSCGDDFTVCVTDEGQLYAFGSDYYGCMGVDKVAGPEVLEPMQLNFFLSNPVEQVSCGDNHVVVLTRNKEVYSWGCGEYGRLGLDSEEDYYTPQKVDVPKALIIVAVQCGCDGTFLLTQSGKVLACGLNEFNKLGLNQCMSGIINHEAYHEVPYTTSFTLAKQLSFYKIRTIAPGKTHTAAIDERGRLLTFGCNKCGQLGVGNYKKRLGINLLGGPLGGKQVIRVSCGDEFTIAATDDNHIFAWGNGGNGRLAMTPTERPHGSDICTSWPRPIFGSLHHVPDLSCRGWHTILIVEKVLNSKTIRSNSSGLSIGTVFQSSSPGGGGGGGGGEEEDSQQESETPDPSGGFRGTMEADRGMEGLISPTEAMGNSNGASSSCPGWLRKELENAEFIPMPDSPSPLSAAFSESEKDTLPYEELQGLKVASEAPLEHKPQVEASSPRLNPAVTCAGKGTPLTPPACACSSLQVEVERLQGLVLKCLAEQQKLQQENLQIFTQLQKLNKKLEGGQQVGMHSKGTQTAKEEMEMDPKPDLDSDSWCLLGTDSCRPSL
# Serine/threonine-protein kinase Nek7 (Homo sapiens), sequence (Q8TDX7 whole entry, looked up): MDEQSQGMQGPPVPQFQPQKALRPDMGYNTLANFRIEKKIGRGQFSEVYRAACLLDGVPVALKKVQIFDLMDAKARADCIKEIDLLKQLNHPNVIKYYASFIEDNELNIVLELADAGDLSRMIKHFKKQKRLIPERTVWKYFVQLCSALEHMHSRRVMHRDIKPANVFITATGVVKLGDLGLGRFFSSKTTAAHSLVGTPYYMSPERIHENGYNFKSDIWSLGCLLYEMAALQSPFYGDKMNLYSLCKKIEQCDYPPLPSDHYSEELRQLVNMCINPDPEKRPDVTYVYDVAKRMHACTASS
# Serine/threonine-protein kinase Nek6 (Homo sapiens), sequence (Q9HC98 whole entry): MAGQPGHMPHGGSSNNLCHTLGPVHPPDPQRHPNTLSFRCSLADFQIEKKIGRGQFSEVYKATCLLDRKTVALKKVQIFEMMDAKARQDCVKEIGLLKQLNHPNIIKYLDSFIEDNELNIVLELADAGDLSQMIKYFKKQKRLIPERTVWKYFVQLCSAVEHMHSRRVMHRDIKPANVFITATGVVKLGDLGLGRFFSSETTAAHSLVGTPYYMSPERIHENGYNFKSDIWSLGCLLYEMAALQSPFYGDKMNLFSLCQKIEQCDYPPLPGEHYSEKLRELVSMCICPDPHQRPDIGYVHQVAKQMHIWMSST
smiles,measurement,setting,value
COc1cc(Nc2ncc(-c3ccccc3)o2)cc(OC)c1OC,inhibition,[1],1.15%
same,inhibition,[2],-1.04%
same,inhibition,[3],1.71%
same,inhibition,[4],-1.53%
same,inhibition,[5],-0.62%
same,inhibition,[6],-1.01%
same,inhibition,[7],-3.53%
same,inhibition,[8],-3.32%
same,inhibition,[9],3.67%
same,inhibition,[10],5.06%
